Among the data in publication PMC7862700, “An all-to-all approach to the identification of sequence-specific readers for epigenetic DNA modifications on cytosine” are binding signal values, retold here.

Experiment in all cases: DAPPL (digital affinity profiling via proximity ligation, sequencing); 10 mM Tris-HCl pH 7.5, 50 mM NaCl, 1 mM DTT, 4% glycerol, room temperature, 30 min; GST-TFs on glutathione beads, 16-mer random dsDNA library, 0.1% formaldehyde crosslink after washing; high values mean tight binding
The target of one assay is T1, FEV (Homo sapiens, UniProt Q99581 1-238).
T1 sequence: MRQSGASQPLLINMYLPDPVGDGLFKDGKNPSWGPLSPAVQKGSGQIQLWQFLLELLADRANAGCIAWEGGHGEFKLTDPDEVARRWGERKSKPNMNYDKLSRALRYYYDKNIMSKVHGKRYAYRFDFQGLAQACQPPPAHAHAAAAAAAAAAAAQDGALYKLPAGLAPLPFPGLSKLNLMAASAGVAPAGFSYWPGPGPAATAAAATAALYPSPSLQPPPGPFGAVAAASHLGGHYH
The following applies: protein: recombinant; tags: N-terminal GST; dsDNA, one strand shown. The method, boiled down: (§1)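 In yeast, human transcription factors were expressed with a GST fusion, then pulled down on glutathione beads and given DNA barcodes. Pooled with a tag-only sample, they were exposed to 200 nmole of a 16-mer random double-stranded DNA library (Tris/NaCl/DTT/glycerol buffer, room temperature, 30 min), washed, crosslinked with 0.1% formaldehyde, proximity-ligated using BsaI/T4 ligase for 1 h at 37 °C, PCR-amplified and read on an Illumina NextSeq500. Each hexamer's frequency of reads for a factor, divided by the matching frequency for the tag-only sample, gives the binding signal.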

In the next assay the target is ETV5 (Homo sapiens, UniProt P41161 1-510). The following applies: protein: recombinant; tags: N-terminal GST; dsDNA, one strand shown. The method, boiled down: as §1
The target in the next assay is HSF1 (Homo sapiens, UniProt Q00613 1-529). The settings on record: protein: recombinant; tags: N-terminal GST; chain copies: 3; dsDNA, one strand shown. The method, boiled down:
as §1

A further assay deals with T2, SPIC (Homo sapiens, UniProt Q8N5J4 1-248).
T2 sequence: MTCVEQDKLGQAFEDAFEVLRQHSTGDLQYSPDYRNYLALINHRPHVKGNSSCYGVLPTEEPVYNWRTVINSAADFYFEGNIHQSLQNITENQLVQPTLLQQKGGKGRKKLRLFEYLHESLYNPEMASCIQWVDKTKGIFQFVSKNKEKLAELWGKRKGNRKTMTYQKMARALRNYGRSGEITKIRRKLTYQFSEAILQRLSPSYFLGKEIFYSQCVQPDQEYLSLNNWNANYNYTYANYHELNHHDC
The settings on record: protein: recombinant; tags: N-terminal GST; dsDNA, one strand shown. The method, boiled down: as §1

In another assay the target is ELF4 (Homo sapiens, UniProt Q99607 1-663). The following applies: protein: recombinant; tags: N-terminal GST; dsDNA, one strand shown. The procedure, abridged:
as §1

The target of a further assay is T3, ELK4 (Homo sapiens, UniProt P28324-2 1-405).
T3 sequence: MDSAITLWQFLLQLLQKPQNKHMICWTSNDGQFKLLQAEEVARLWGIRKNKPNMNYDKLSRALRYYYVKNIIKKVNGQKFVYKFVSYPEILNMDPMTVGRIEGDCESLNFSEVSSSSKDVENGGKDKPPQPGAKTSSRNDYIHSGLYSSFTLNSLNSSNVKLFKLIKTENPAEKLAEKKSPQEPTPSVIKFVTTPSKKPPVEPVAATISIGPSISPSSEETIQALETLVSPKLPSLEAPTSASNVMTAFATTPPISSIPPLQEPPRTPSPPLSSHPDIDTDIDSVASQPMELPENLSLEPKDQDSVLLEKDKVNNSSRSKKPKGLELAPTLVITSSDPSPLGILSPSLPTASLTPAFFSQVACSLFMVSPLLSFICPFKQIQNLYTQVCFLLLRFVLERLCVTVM
The settings on record: protein: recombinant; tags: N-terminal GST; dsDNA, one strand shown. The procedure, abridged:
as §1

The target in a further assay is T4, ETV2 (Homo sapiens, UniProt O00321 1-342).
T4 sequence: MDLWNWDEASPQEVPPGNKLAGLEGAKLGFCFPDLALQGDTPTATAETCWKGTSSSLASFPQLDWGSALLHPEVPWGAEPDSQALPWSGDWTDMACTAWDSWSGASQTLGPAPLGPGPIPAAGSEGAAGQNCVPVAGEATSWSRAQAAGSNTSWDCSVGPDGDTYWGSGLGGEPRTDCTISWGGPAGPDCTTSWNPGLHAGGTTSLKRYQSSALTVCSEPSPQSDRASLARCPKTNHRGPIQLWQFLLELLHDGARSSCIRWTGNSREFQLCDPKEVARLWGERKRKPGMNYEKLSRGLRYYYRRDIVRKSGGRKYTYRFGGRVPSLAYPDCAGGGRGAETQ
The following applies: protein: recombinant; tags: N-terminal GST; dsDNA, one strand shown. The method, boiled down:
as §1

In a further assay the target is T5, ELF3 (Homo sapiens, UniProt P78545 1-371).
T5 sequence: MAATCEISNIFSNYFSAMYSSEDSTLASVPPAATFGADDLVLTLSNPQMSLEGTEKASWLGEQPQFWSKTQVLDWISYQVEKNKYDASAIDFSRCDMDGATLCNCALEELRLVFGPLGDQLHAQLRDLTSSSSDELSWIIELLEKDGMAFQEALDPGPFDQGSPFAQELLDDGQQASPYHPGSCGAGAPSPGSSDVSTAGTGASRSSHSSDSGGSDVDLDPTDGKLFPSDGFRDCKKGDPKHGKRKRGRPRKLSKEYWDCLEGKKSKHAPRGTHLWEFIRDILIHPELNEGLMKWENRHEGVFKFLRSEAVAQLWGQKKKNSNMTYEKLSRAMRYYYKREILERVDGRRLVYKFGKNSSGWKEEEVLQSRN
The settings on record: protein: recombinant; tags: N-terminal GST; dsDNA, one strand shown. The method, boiled down: as §1

Another assay has as its target CRX (Homo sapiens, UniProt O43186 1-299). The following applies: protein: recombinant; tags: N-terminal GST; dsDNA, one strand shown. The procedure, abridged: as §1
The target of the next assay is ETV1 (Homo sapiens, UniProt P50549 1-477). The following applies: protein: recombinant; tags: N-terminal GST; dsDNA, one strand shown. The procedure, abridged:
as §1

The target in a further assay is T6, ERF (Homo sapiens, UniProt P50548 1-548).
T6 sequence: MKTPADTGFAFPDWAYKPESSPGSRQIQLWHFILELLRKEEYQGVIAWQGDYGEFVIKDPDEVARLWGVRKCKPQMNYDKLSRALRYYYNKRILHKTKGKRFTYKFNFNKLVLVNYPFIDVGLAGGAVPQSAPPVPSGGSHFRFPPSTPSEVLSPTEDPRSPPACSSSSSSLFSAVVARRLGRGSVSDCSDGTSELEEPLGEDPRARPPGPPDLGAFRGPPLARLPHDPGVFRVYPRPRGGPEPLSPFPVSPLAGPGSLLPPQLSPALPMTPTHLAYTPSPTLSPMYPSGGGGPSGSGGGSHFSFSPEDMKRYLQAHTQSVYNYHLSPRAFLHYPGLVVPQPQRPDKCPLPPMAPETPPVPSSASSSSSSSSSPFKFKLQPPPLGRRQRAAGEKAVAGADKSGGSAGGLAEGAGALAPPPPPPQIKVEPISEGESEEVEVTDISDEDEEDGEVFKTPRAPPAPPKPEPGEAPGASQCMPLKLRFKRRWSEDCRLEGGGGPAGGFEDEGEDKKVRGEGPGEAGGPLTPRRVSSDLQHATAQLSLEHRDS
The following applies: protein: recombinant; tags: N-terminal GST; dsDNA, one strand shown. The procedure, abridged:
as §1

A further assay addresses T7, ETV3L (Homo sapiens, UniProt Q6ZN32 1-361).
T7 sequence: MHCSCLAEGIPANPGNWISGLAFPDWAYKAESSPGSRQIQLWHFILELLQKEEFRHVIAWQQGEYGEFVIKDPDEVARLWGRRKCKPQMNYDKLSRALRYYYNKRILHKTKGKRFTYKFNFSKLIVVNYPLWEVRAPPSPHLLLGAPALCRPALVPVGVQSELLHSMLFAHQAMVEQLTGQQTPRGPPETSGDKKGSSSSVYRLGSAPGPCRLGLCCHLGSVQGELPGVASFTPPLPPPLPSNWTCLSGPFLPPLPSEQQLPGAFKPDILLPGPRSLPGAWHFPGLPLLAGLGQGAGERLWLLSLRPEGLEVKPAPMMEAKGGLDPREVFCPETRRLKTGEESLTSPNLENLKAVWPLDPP
The settings on record: protein: recombinant; tags: N-terminal GST; dsDNA, one strand shown. The procedure, abridged:
as §1

The target of another assay is T8, ETS2 (Homo sapiens, UniProt P15036 1-469).
T8 sequence: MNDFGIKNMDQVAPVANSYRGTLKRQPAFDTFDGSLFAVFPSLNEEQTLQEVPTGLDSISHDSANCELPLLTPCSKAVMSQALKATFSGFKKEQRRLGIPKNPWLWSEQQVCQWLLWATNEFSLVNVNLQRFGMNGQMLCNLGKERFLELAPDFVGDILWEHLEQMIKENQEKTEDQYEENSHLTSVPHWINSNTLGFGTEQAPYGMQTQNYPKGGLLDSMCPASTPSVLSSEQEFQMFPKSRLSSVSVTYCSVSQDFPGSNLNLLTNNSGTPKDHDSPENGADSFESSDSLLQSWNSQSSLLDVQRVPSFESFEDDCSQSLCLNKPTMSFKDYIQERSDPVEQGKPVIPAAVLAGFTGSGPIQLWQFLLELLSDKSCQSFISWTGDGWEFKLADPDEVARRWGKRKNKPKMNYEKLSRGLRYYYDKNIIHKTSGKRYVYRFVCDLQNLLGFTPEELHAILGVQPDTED
The settings on record: protein: recombinant; tags: N-terminal GST; dsDNA, one strand shown. The procedure, abridged:
as §1

A further assay concerns the target T9, SPDEF (Homo sapiens, UniProt O95238 1-335).
T9 sequence: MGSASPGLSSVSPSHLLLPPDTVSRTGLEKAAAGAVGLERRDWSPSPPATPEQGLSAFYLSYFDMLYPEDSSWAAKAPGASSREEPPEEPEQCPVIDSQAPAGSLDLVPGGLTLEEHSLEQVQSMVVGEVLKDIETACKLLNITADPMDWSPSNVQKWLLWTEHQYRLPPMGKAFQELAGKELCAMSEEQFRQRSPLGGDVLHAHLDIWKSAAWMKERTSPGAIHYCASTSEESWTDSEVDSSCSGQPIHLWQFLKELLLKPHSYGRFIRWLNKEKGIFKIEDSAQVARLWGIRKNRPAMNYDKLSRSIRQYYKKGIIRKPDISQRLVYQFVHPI
The settings on record: protein: recombinant; tags: N-terminal GST; dsDNA, one strand shown. The procedure, abridged: as §1

The next assay deals with T10, ETV7 (Homo sapiens, UniProt Q9Y603 1-341).
T10 sequence: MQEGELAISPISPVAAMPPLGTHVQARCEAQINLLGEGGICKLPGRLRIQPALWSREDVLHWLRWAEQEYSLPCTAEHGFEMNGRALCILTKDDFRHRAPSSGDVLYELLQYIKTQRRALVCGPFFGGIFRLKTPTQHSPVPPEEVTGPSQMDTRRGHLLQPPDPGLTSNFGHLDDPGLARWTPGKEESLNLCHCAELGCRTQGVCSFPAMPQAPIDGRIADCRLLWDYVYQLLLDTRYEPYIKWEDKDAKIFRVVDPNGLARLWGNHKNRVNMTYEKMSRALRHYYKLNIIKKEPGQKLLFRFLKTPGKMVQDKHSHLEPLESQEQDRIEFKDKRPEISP
The settings on record: protein: recombinant; tags: N-terminal GST; dsDNA, one strand shown. The method, boiled down:
as §1

The target in a further assay is T11, ELF5 (Homo sapiens, UniProt Q9UKW6-2 1-255).
T11 sequence: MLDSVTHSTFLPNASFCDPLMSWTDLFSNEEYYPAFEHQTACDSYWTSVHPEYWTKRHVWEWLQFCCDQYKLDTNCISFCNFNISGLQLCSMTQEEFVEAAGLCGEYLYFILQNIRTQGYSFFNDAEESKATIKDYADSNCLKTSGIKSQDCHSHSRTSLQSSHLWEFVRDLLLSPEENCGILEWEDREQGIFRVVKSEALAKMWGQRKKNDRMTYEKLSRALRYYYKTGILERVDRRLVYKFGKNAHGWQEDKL
The following applies: protein: recombinant; tags: N-terminal GST; dsDNA, one strand shown. The method, boiled down:
as §1

The target in another assay is T12, ETV3 (Homo sapiens, UniProt P41162-2 1-143).
T12 sequence: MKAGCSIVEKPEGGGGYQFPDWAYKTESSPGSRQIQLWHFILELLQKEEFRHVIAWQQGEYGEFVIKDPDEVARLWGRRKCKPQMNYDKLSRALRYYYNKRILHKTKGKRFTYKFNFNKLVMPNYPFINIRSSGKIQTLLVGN
The following applies: protein: recombinant; tags: N-terminal GST; dsDNA, one strand shown. The procedure, abridged: as §1

The target of another assay is ETV6 (Homo sapiens, UniProt P41212 1-452). The following applies: protein: recombinant; tags: N-terminal GST; dsDNA, one strand shown. The method, boiled down: as §1
ETV6, sequence (P41212 whole entry): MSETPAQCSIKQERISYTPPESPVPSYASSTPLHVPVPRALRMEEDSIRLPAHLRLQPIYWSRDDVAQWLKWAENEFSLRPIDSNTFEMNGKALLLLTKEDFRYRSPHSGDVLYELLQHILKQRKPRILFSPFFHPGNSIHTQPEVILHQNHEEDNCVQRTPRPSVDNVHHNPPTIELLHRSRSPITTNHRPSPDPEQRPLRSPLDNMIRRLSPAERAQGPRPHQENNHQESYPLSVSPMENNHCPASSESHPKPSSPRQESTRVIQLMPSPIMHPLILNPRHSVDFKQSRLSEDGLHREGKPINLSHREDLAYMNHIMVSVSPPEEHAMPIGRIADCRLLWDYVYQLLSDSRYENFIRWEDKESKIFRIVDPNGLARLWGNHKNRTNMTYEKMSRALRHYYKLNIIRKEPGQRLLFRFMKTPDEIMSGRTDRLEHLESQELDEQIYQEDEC

HSF1, sequence (Q00613 whole entry): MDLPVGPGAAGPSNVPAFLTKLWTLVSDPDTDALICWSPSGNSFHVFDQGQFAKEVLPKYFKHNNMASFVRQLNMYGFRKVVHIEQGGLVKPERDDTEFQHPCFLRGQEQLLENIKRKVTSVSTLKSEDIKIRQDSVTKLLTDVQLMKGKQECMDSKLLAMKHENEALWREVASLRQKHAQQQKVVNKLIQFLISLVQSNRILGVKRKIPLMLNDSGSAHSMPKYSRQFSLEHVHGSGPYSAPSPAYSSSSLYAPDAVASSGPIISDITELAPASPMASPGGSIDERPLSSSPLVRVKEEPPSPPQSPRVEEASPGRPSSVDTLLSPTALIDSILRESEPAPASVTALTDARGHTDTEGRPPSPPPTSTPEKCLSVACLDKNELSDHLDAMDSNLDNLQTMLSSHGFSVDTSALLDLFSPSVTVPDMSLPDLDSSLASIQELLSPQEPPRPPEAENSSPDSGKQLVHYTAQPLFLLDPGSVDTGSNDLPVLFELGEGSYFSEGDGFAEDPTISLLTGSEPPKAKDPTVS
ELF4, sequence (Q99607 whole entry): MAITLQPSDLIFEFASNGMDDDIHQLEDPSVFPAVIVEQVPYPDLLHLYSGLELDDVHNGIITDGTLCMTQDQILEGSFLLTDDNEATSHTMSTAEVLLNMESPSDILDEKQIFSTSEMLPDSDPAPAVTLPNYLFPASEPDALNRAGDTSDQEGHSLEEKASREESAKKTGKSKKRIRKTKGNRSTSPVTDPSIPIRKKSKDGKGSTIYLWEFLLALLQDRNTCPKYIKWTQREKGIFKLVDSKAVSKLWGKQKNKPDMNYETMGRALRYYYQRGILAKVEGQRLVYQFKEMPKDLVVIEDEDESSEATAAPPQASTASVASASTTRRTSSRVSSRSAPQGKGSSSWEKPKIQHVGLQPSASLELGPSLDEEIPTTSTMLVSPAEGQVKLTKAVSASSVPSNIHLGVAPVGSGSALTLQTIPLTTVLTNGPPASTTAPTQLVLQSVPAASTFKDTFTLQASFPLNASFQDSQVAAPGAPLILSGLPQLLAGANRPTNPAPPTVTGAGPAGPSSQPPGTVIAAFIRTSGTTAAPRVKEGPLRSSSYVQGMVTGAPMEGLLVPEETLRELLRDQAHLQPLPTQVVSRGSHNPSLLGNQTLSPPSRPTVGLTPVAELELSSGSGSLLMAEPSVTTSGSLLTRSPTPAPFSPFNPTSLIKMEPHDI
CRX, sequence (O43186 whole entry): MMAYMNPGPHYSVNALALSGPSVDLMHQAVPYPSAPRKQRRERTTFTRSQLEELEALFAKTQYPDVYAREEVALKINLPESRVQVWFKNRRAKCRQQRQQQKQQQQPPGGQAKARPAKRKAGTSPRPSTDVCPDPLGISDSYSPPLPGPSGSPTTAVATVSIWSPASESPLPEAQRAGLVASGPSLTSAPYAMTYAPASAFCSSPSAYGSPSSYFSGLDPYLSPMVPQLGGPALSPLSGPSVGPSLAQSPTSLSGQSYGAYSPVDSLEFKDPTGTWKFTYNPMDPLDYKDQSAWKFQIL
ETV5, sequence (P41161 whole entry): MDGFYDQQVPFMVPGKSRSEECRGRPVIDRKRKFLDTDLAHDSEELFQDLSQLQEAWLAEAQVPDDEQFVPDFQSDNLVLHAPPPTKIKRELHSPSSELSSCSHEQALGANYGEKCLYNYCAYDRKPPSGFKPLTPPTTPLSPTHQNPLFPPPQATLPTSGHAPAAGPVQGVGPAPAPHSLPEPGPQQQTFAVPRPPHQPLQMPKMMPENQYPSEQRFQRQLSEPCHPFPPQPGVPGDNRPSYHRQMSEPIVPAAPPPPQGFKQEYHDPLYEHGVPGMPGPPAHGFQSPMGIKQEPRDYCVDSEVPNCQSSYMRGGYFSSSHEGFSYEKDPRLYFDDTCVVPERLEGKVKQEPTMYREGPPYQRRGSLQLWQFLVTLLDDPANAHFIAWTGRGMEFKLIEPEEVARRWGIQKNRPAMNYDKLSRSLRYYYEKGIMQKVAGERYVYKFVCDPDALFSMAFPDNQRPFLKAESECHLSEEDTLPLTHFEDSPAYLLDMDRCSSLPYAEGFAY
ETV1, sequence (P50549 whole entry): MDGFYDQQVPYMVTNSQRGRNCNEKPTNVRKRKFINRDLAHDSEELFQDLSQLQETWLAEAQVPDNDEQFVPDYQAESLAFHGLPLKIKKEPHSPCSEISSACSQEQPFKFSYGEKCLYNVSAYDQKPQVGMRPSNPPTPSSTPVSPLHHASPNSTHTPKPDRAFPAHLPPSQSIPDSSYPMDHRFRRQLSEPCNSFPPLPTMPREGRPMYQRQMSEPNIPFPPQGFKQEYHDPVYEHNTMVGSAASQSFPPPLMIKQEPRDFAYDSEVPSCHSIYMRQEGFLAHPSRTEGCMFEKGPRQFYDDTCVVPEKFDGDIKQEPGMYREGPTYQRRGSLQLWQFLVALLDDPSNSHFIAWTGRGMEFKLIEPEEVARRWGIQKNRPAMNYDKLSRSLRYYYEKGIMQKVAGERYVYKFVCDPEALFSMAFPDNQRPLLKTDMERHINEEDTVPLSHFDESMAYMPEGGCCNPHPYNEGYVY

In the case of TTTATC, the binding signal in the assay with FEV was 1.14 fold enrichment (6-mer frequency, TF over GST control); with ETV5 it was 1.2 fold enrichment (6-mer frequency, TF over GST control); in the assay with HSF1, 1.65 fold enrichment (6-mer frequency, TF over GST control); with SPIC it was 1.26 fold enrichment (6-mer frequency, TF over GST control); with ELF4 it was 1.2 fold enrichment (6-mer frequency, TF over GST control); with ELK4, 1.4 fold enrichment (6-mer frequency, TF over GST control). For the same sequence, the binding signal is 1.24 fold enrichment (6-mer frequency, TF over GST control) with ETV2; 1.18 fold enrichment (6-mer frequency, TF over GST control) with ELF3; 2.15 fold enrichment (6-mer frequency, TF over GST control) in the assay with CRX; 1.18 fold enrichment (6-mer frequency, TF over GST control) in the assay with ETV1; 1.19 fold enrichment (6-mer frequency, TF over GST control) in the assay with ERF; 1.35 fold enrichment (6-mer frequency, TF over GST control) in the assay with ETV3L. The binding signal is 1.26 fold enrichment (6-mer frequency, TF over GST control) with ETS2; 1.25 fold enrichment (6-mer frequency, TF over GST control) in the assay with SPDEF; 1.22 fold enrichment (6-mer frequency, TF over GST control) with ETV7; 1.26 fold enrichment (6-mer frequency, TF over GST control) with ELF5; 1.29 fold enrichment (6-mer frequency, TF over GST control) in the assay with ETV3; 1.24 fold enrichment (6-mer frequency, TF over GST control) with ETV6.
